# Results from PubChem BioAssay.
# A number with no mark means an inactive call. The rule behind the calls is not given here.
# Biological target: Pantothenate synthetase (Mycobacterium tuberculosis (strain ATCC 25618 / H37Rv)) (UniProt P9WIL5)
# Test: Recombinant Mtb pantothenate synthetase (PanC) inhibitors, coupled enzyme, confirmatory (AID 375);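 note: 0% = full reaction with vehicle and 100% = no enzyme background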
# Details: coupled enzyme assay; at 10 µM, hits give high values
# Sequence of Pantothenate synthetase (Mycobacterium tuberculosis (strain ATCC 25618 / H37Rv)) (P9WIL5 whole entry, looked up): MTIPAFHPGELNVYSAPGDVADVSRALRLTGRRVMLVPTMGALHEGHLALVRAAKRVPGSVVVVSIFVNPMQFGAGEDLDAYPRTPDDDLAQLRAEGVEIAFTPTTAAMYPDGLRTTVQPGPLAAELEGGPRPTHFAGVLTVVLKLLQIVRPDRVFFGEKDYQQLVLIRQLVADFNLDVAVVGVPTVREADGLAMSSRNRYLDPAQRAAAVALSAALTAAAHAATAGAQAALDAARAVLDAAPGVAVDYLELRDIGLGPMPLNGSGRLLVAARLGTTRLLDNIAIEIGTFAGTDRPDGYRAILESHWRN
row,SMILES,inhibition [%]
1,CCn1cc(C(=O)NCCCOC)c(=O)c2cc(S(=O)(=O)N(C)C)ccc21,0
2,COc1ccc(-c2noc(COc3ccc(Cl)c(C)c3)n2)cc1,0
3,O=C(OCCCCN1C(=O)c2ccccc2C1=O)c1n[nH]c2ccccc12,2
4,CC(=O)N1CCN(c2ccc(NC(=O)c3ccc(C(C)(C)C)cc3)cc2)CC1,0
5,Cc1nn(Cc2ccccc2Cl)c(C)c1NC(=O)C1C2CCC(O2)C1C(=O)O (stereo not given),1
6,Cc1occc1-c1nnc(SCC(=O)N2CCOCC2)n1Cc1ccco1,6
7,CCOC(=O)CC12CN3CN(C1)CC(CC(=O)OCC)(C3)C2=O,1
8,Cn1c(=O)c(=O)n(C)c2cc(S(=O)(=O)N3CCCCC3)ccc21,14
9,COc1cc(-c2nnc(SCC(=O)c3ccc(C)cc3)o2)cc(OC)c1OC,0
10,CN(C(=O)c1ccccn1)c1nnc(-c2ccncc2)s1,0
11,CC1(C)Cc2c(c(=S)nc(-c3ccccc3)n2CCO)CO1,9
12,CCOC(=O)c1ccc(-n2c(=O)[nH]c3ccccc3c2=O)cc1,2
13,COc1cccc2cc(C(=O)OC3CCN(C)CC3)c(=O)oc12,9
14,CN(C1CCCCC1)S(=O)(=O)c1ccc(NC(=O)c2ccco2)cc1,0
15,Cc1oc(-c2ccccc2)cc1C(N)=O,0
16,COc1ccc(S(=O)(=O)NC2CCCCC2)c(C)c1C,4
17,O=C(Nc1nc(-c2ccc(S(=O)(=O)N3CCCC3)cc2)cs1)C1COc2ccccc2O1 (stereo not given),0
18,CC(=O)O[C@H]1C[C@@H]2CC[C@@H]3[C@H](CC[C@@]4(C)[C@H]3C[C@H]([N+]3(C)CCCCC3)[C@@H]4OC(C)=O)[C@@]2(C)C[C@@H]1[N+]1(C)CCCCC1,0
19,O=S(=O)(c1ccc(OCC(O)CN2CCc3ccccc3C2)cc1)N1CCOCC1 (stereo not given),9
20,O=C(Cn1cnc2c(cnn2-c2ccc(F)cc2)c1=O)N1CCCc2ccccc21,0

row,SMILES,inhibition [%]
1,O=C(O)CCC(=O)Nc1nc(-c2ccccc2)cs1,0
2,Cc1cccc(C)c1NC(=O)CC(NCc1ccco1)C(=O)O (stereo not given),0
3,Cn1c(=O)c2c(nc(SCC(=O)O)n2Cc2cccc(C(F)(F)F)c2)n(C)c1=O,8
4,O=C(COc1ccccc1Cl)OCC(=O)N1CCN(S(=O)(=O)c2ccccc2)CC1,8
5,CCOc1ccc2nc(SCC(=O)Nc3ncccn3)[nH]c2c1,0
6,COc1cccc(-c2nnc(NC(C)=O)o2)c1,0
7,COc1ccccc1N1CCN(CC(O)c2ccc3cc[nH]c3c2)CC1 (stereo not given),5
8,CC(=O)OCC(=O)[C@@]12OC3(CCCC3)O[C@@H]1C[C@H]1[C@@H]3CCC4=CC(=O)C=C[C@]4(C)[C@@]3(F)[C@@H](O)C[C@@]12C,1
9,CCOc1ccccc1NC(=O)CC1Nc2cc(C)c(C)cc2NC1=O (stereo not given),0
10,COC(=O)c1cc(OC)c(OC)cc1NC(=O)CC1CCCCC1,1
11,CCN(CC)S(=O)(=O)c1cccc(-c2nnc(SCC(N)=O)n2CCc2ccccc2)c1,0
12,O=C(C1CCC(N2C(=O)C3CC=CCC3C2=O)CC1)N1CCCCC1 (stereo not given),1
13,COc1cc(OC)cc(C(=O)N2c3ccc(F)cc3CCC2C)c1 (stereo not given),0
14,CCOCCCNC(=O)c1ccc2c(c1)ncn2C1CCCC1,5
15,O=S(=O)(c1ccc(S(=O)(=O)N(Cc2ccco2)Cc2ccccc2Cl)cc1)N1CCCC1,0
16,CCNCc1cc2cc(C)ccc2[nH]c1=O,0
17,CCc1ccc(C2CC(c3ccccc3)n3ncnc3N2)cc1 (stereo not given),0
18,Cc1ccc(S(=O)(=O)NCC(=O)N(CC(=O)NCc2ccccc2)CC2CCCO2)cc1 (stereo not given),2
19,O=C(c1cccc(C(=O)N2CCN(c3ccccc3)CC2)c1)N1CCN(c2ccccc2)CC1,0
20,CCn1c(SCC(=O)NCc2ccco2)nc2c(c1=O)SC(C)C2 (stereo not given),8
